Measured values published in PubChem BioAssay AID602393 (Broad Institute, 2012).
About 7,000 (2%) of roughly 350,000 compounds were called active. Cut-off read from the data, not from the text of the source: active = activation above about 40%; inconclusive = no clear call, values can overlap the other calls; inactive = below that. Only a selection was taken, and actives are over-represented in it overall.

Experiment: raisers of Bmi1 knock-in reporter signal – mouse ES cells, Bmi1 luciferase knock-in, single point, esBAF inhibitor project, primary screen (AID 602393);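 note: 0% = median of the plate's neutral control wells and 100% = double that signal; a rise in the Bmi1 reporter signal indicates esBAF inhibition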
Conditions: 24 h, at 12.5 µM, hits give high values, 100% = twice the neutral-well signal
With `Cc1noc(C)c1CCC(=O)O` the reporter increase was -5.69% (inactive). For `COc1ccc(-c2noc(CCC(=O)N3CCN(c4cccc(C)c4)CC3)n2)cc1`, the reporter increase was -6.31% (inactive). For `C[C@H]1CN([C@@H](C)CO)C(=O)c2cc(NC(=O)Cn3cnnn3)ccc2O[C@H]1CN(C)C(=O)NC1CCCCC1`, the reporter increase was -0.29% (inactive). For `O=C(C[C@H]1C=C[C@H](NC(=O)C2CCOCC2)[C@@H](CO)O1)NCC1CC1`, the reporter increase was -1.58% (inactive). In the case of `Cn1c(CNc2nc(-c3ccccc3)cs2)nnc1SCC(=O)c1ccccc1`, the reporter increase is reported as 6.92% (inactive). With `CCn1c(SCC(=O)c2ccc(Cl)s2)nnc1-c1cccs1` the reporter increase was 46% (active). In the case of `CCC(=O)Nc1ccc(C(=O)Nc2cccc(OC)c2)cc1`, the reporter increase is reported as 49.8% (active). For `Cc1noc(C)c1-c1ccc(C(=O)NCc2ccncc2)c2occc12`, the reporter increase was 8.81% (inactive). In the case of `COc1cccc(C#Cc2cnc3c(c2)C(=O)N([C@@H](C)CO)C[C@H](C)[C@H](CN(C)CC2CC2)O3)c1`, the reporter increase is reported as -5.64% (inactive). With `COc1ccc(NC(=O)N(C)C[C@H]2OCCCC[C@@H](C)Oc3ccc(NC(=O)Nc4ccc5c(c4)OCO5)cc3C(=O)N([C@H](C)CO)C[C@@H]2C)cc1` the reporter increase was 49.3% (active). With `CCN1[C@@H]2c3cccc(=O)n3C[C@H]1[C@H](CO)[C@H]2C(=O)NC1Cc2ccccc2C1` the reporter increase was -2% (inactive). For `CC(C)n1c(=O)[nH]c2cc(C(=O)Nc3ccccc3)ccc21`, the reporter increase was 46.7% (active). With `COc1cc(NC(=O)c2ccc(-c3csc(C)n3)cc2)c(OC)cc1Cl` the reporter increase was 23.9% (inactive). In the case of `CN(c1ccc(C(=O)NCCC2=CCCCC2)cc1)S(C)(=O)=O`, the reporter increase is reported as -6.11% (inactive). For `COCC(=O)Nc1ccc2c(c1)C(=O)N(C)C[C@H](OC)[C@@H](C)CN(CC1CC1)[C@@H](C)CO2`, the reporter increase was -0.99% (inactive). For `COc1ccc(-c2nc3ccccc3c(=O)n2CCc2ccc(O)cc2)cc1`, the reporter increase was 9.53% (inactive). With `COc1ccc(CN(C)C[C@@H]2OCCCC[C@H](C)Oc3ccc(NS(C)(=O)=O)cc3C(=O)N([C@@H](C)CO)C[C@H]2C)cc1` the reporter increase was -1.93% (inactive). With `COc1ccc(S(=O)(=O)N(C)C[C@@H]2Oc3ncc(C#Cc4ccc(F)cc4)cc3C(=O)N([C@H](C)CO)C[C@@H]2C)cc1` the reporter increase was 3.53% (inactive). For `COc1cccc(NC(=O)N[C@@H]2C=C[C@H](CC(=O)NCc3ccccn3)O[C@H]2CO)c1`, the reporter increase was -1.55% (inactive). With `C[C@H](CO)N1C[C@H](C)[C@H](CN(C)Cc2ccncc2)Oc2ccc(NC(=O)C3CCCCC3)cc2CC1=O` the reporter increase was 4.88% (inactive). With `O=C(c1ccc(Cl)cc1)c1cnc(Nc2ccccc2)s1` the reporter increase was 70% (active). In the case of `CCC(=O)Nc1ccc2c(c1)OC[C@@H](C)N(Cc1ccccn1)C[C@H](C)[C@@H](OC)CN(C)C2=O`, the reporter increase is reported as -3.64% (inactive). For `CS(=O)(=O)N1CCc2cc(C(=O)Nc3ccccc3Br)ccc21`, the reporter increase was 34.7% (inactive).
